Screens from PubChem.
Sampled rows, rich in hits. Any-hit rate of the full collection: about 17%.
ClpP mod: qHTS Assay for Activators of ClpP. Potency, µM (highest dose often 57.5 µM), inactives show at the top dose activity change, negative = active. purified B. subtilis ClpP, FRET peptide cleavage, 20 min. 340,000 compounds, 1.9% hits. ATP-dependent Clp protease proteolytic subunit (Bacillus subtilis (strain 168)), P80244. AID 651965, 2013; active = well fitted falling curve with a large enough effect; inconclusive = small, poorly fitted or top-dose-only effect; inactive = no such curve, though single readings can be large or run the other way; also: the source files actives as falling curves though it sought activators and does not explain the sign; nearly all actives have a fitted effect of over 65% in size
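Purified B. subtilis ClpP, 10 microg/mL final in Tris/HCl pH8 with KCl, BSA, glycerol and Tween-20, cleaved an Abz/nitrotyrosine-quenched decapeptide. Fluorescence (ex 320, em 430) was read at 0 and 20 min at room temperature. Delta was normalized to 5.8 microM ADEP and DMSO/no-enzyme controls.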
TDP1 inh: qHTS Assay for Inhibitors of Tyrosyl-DNA Phosphodiesterase (TDP1); recombinant TDP1, AlphaScreen DNA substrate cleavage; Tyrosyl-DNA phosphodiesterase 1 (Homo sapiens), Q9NUW8; AID 485290, 2010; 350,000 compounds, 0.28% hits; Potency, µM (doses to about 130 µM), for the others: at the top dose activity change, negative = inhibition, most hits filed as inhibitors; also: % is scaled to controls: 0 for no effect and ±100 for the full control effect; nearly all actives have a fitted effect of over 40% in size
Target sequence (Q9NUW8 whole entry, looked up): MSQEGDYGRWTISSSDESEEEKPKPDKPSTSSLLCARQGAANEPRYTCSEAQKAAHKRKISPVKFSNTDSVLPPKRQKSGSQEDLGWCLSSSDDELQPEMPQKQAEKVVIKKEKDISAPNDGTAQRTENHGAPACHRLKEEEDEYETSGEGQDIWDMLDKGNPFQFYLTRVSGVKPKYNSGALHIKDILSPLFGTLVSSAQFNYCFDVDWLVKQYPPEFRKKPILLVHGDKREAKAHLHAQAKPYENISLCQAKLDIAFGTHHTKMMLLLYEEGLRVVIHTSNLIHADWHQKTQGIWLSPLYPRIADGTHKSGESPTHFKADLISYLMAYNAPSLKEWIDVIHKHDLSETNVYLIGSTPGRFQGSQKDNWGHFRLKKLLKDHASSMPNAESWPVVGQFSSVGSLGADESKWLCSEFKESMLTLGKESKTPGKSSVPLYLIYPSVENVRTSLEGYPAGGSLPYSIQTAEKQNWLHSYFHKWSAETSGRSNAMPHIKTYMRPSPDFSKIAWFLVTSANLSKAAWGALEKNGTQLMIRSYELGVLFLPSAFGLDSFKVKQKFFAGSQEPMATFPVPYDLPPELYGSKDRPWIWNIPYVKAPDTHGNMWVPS
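E. coli-derived human Tdp1, 1 nM final. Cpd preinc 15 min RT; substrate 15 nM final, 5 min RT; AS bead mix 10 ug/ml final, 10 min RT. Signal loss = tyrosine-FITC cleavage. No-enzyme wells = max signal.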
DT40 TDP1 CPT: qHTS for Inhibitors of human tyrosyl-DNA phosphodiesterase 1 (TDP1): qHTS in cells in presence of CPT. chicken DT40 Tdp1-/-;hTDP1 cells + 20 nM CPT, ATP luminescence, 48 h. Potency, µM (doses to about 46.2 µM), inactives show top-dose activity change, negative = growth inhibition, actives largely listed as inhibitors. 420,000 compounds, 12% hits. AID 686979, 2013; also: % is scaled to controls: 0 for no effect and ±100 for the full control effect; nearly all actives have a fitted effect of over 55% in size
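Chicken DT40 Tdp1-/- cells complemented with human TDP1, 400 cells/well, exposed to compounds plus 20 nM camptothecin for at least 48 h at 37 C; viability read as ATP content by CellTiter-Glo luminescence.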
TDP1 cell noCPT: qHTS for Inhibitors of human tyrosyl-DNA phosphodiesterase 1 (TDP1): qHTS in cells in absence of CPT | AID 686978, 2013 | Potency, µM (doses to about 46.2 µM), for inactives: at the highest dose activity change, negative = growth inhibition, usual class: inhibitors | 420,000 compounds, 15% hits | DT40 Tdp1-/- hTDP1 cells, no CPT, ATP luminescence, 48 h; also: % is scaled to controls: 0 for no effect and ±100 for the full control effect; nearly all actives have a fitted effect of over 55% in size
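Readout: luminescence from CellTiter-Glo after 30 min in the dark at RT. Cells: DT40 Tdp1-/- with stable hTDP1, 400/well. Exposure: compounds alone, ≥48 hr, 37 °C.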
Numbers without * were called inactive; ? = inconclusive; / = no result shown; [ ] = dose if it differs, or a comment. Unless noted, calls follow the shape of the dose curve; as a rule, active = well fitted curve in the direction sought with a large enough effect; inconclusive = small, poorly fitted or top-dose-only effect, or another doubt; inactive = no such curve, though single readings can be large; an effect the other way counts as inactive or inconclusive. Potency is read from the fitted curve at half-maximal effect.

SMILES | ClpP mod | TDP1 inh | DT40 TDP1 CPT | TDP1 cell noCPT
ClC(Cl)c1ccccc1 | / | 12.7% | / | /
CCC[C@@](C)(COC(N)=O)COC(=O)NC(C)C | / | 11.8%[21 µM] | / | /
COc1ccc(-n2c(-c3ccco3)nc3ccccc3c2=O)cc1 | / | 4.9% | ? | 23.1µM*
CCOc1cc2c(cc1OCC)-n1cccc1C(c1cccc(F)c1F)NC2 (configuration not stated) | / | / | ? | 23.1µM*
CCCc1nc(SC)ncc1C(=O)Nc1ccc(Cl)cc1C(=O)c1ccccc1 | -1.7% | 6.2% | ? | 23.1µM*
C[C@]12CC[C@H](O)C[C@H]1CC[C@@H]1[C@@H]2C[C@@H](O)[C@]2(C)[C@@H](C3=CC(=O)OC3)CC[C@]12O | -2.5% | / | -13.2% | ?
CCOC(=O)c1ccc(NC(=O)c2sc3nc4c(cc3c2N)N2CCC4CC2)cc1 | -19.7% | -1.9% | -25.3% | ?
O=[N+]([O-])c1cc(I)c(O)c(I)c1 | / | 2.1% | 7.8% | ?
CCCCN1C(=O)NC(=O)C2(Cc3c(nc4c(C)cccn4c3=O)N3CCc4ccccc4C32)C1=O (configuration not stated) | ? | 4.1% | 20.6µM* | 16.4µM*
O=[N+]([O-])C(Br)Br | / | 7.6% | / | /
C[C@H]1C/C=C/[C@H]2[C@H](O)[C@H](C)[C@@](C)(O)[C@H]3[C@H](Cc4ccccc4)NC(=O)[C@]32[C@H](O)/C=C/[C@](C)(O)C1 | 0.3% | / | 3.66µM* | 8.2µM*
CC(=NCCC1=CCCCC1)c1c(O)n(C)c(=O)n(C)c1=O | -0.1% | 1.9% | 10.3µM* | 23.1µM*
COc1cccc(CNCCc2ccc3c(c2)OCO3)c1OC | 1.8% | / | -35.1% | ?
CCOc1ccc(CCNC(=O)c2cc3c(-c4cccc(OC)c4)nn(C)c3s2)cc1OCC | 3.9% | -2.3% | ? | 18.4µM*
COC(=O)C1=C(c2ccc(OC)c(OC)c2)C[C@@H]2CC[C@H]1N2C(=O)NCCOc1ccccc1 | 0.8% | -1.0% | ? | -22.2%
CCC(=O)O[C@]1(c2ccccc2)CCN(C)C[C@H]1C | / | / | 5.8% | -29.3%
O=C1NCN(c2ccccc2)C12CCN(C(c1ccnc3ccccc13)c1nnnn1-c1ccc3c(c1)OCCO3)CC2 (configuration not stated) | -1.1% | / | ? | 16.4µM*
COc1ccc(N/N=C/c2c(O)n(-c3ccc(C)c(C)c3)c(=O)[nH]c2=O)cc1 | 1.2% | 12.8% | ? | 29.1µM*
CN1C2CCC1CC(OC(c1ccccc1)c1ccccc1N)C2 (configuration not stated) | 3.4% | 10.9%[56.1 µM] | ? | ?
N#CC(O)c1ccccc1 (configuration not stated) | / | 13.2% | / | /
Cc1nc(-c2ccc(-c3ccc(C(=O)N4CCc5cc6c(cc54)C4(CCN(C)CC4)CO6)cc3)c(C)c2)no1 | / | 20.8%[56.1 µM] | 7.5µM* | 5.96µM*
COC(=O)C1=C(c2ccc(C(C)=O)cc2)C[C@@H]2CC[C@H]1N2C(=O)NCCOc1ccccc1Cl | -0.8% | 0.4% | 23.1µM* | ?
CN(Cc1cccc(-c2ccncc2)c1)C(=O)Oc1ccccc1Cc1ccccc1 | 0.4% | / | ? | 16.4µM*
COc1cc(CC(C)N)c(OC)cc1I (configuration not stated) | 1.1% | 10.7%[56.1 µM] | -24.2% | ?
O=c1[nH]c2ccccc2n1C1CCN(C(c2nnnn2C2CCCC2)C2CC2)CC1 (configuration not stated) | -3.5% | / | ? | ?
